PrPC surface inh: reduces human prion protein on the cell surface | P04156 | cell surface PrPC, TR-FRET read-out | inhibition, % at 13.8 µM | 370,000 tested, 0.43% active | AID 720596; in the data active = inhibition above about 24%
PrP 5UTR inh: inhibition of PrP 5' UTR reporter expression; inhibition, % (no concentration beside the values); AID 488862; cell-based PrP 5' UTR mRNA reporter, plate reader; 340,000 tested, 0.35% active; in the data active = inhibition above about 52%
GDH-TPI inh: GDH-TPI coupled enzyme inhibition counter-screen; inhibition, % at 4.8 µM; AID 588335; 360,000 tested, 1.2% active; GDH-TPI coupled enzyme counterscreen, NADH absorbance; in the data active = inhibition above about 30%
BJeLR lethal: BJeLR cell viability loss; inhibition, % (concentration not given with the values); 300,000 tested, 0.17% active; AID 1554; BJeLR (HRASV12) viability, CellTiter-Glo ATP luminescence, 48 h; in the data active = inhibition above about 50%
PfHsp40 rescue: restores yeast growth despite PfHsp40 toxicity. growth rescue, % at 12.5 µM. 340,000 tested, 0.68% active. AID 504582. S. cerevisiae expressing PfHsp40, growth rescue, ATP luminescence; in the data active = growth rescue above about 28%, passing the limit was not always enough;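 note: yeast W303a lacking pdr1 and pdr3 grown in galactose medium; growth measured after three days at 30 °C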
FBA Mtb inh: inhibitors of M. tuberculosis fructose-bisphosphate aldolase; P9WQA3; purified M. tuberculosis FBA, fluorescence read-out; inhibition, % at 1 µM; 360,000 tested, 2.3% active; AID 588726; in the data active = inhibition above about 27%
Target sequence (P9WQA3 whole entry, looked up): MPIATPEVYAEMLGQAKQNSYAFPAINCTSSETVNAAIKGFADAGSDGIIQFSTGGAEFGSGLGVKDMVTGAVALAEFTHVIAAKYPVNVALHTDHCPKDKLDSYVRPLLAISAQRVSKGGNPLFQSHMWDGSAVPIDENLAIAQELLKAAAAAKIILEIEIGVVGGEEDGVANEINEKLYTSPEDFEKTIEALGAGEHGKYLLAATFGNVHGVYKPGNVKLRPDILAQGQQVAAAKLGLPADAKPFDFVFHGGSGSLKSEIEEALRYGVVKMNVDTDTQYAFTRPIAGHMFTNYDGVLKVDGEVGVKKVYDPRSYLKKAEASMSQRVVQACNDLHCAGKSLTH
Numbers stand for hits. Rows were chosen to be rich in hits. Some 4.5% of all compounds tested hit in one or more screens of this group.

For Nc1nc2ccccc2n1/N=C/c1ccc(Br)cc1 the results were PrPC surface inh inactive, PrP 5UTR inh inactive, GDH-TPI inh inactive, BJeLR lethal inactive, PfHsp40 rescue inactive and FBA Mtb inh inactive.
COCC(=O)Nc1ccc(-c2cn3cccnc3n2)cc1 was read as PrPC surface inh inactive, PrP 5UTR inh inactive, GDH-TPI inh inactive, BJeLR lethal inactive, PfHsp40 rescue inactive and FBA Mtb inh active.
COc1cc(-c2c(C(=O)c3ccccc3)[nH]c(N)c2C(N)=O)ccc1O was read as PrPC surface inh inactive.
`Cc1cc(C(=O)CSc2nnc(-c3ccccc3)n2C)c(C)n1C` gave PrPC surface inh inactive, PrP 5UTR inh inactive, GDH-TPI inh inactive, BJeLR lethal inactive, PfHsp40 rescue inactive and FBA Mtb inh inactive.
`CN(CCCC1CCCC1)C(=O)c1cc(COc2ccc(F)c(F)c2)on1` gave PrPC surface inh inactive, PrP 5UTR inh inactive, GDH-TPI inh inactive, BJeLR lethal inactive, PfHsp40 rescue 44 and FBA Mtb inh inactive.
Cc1ccc(Nc2cc(C)c3ccc(O)cc3n2)cc1C was read as PrPC surface inh inactive, GDH-TPI inh inactive, BJeLR lethal inactive, PfHsp40 rescue inactive and FBA Mtb inh inactive.
O=C(NCc1cccnc1)c1ccc(-c2cc(Cl)ccc2Cl)o1 was read as PrPC surface inh inactive, PrP 5UTR inh inactive, GDH-TPI inh inactive, BJeLR lethal inactive, PfHsp40 rescue inactive and FBA Mtb inh inactive.
CCCCNC(=O)C[C@H]1C[C@@]2(C(=O)OC)C(=C[C@H](C(C)(C)C)O[C@@H]2C)N(Cc2cccc3ccccc23)C1=O was read as PrPC surface inh inactive.
For O=C(NCCN1CCC(Cc2ccccc2)CC1)C1CCCN(S(=O)(=O)c2ccccc2)C1 (stereo unspecified) the results were PrPC surface inh inactive.
Screening COc1ccc(-c2c(C#N)c(N)n(N)c(=O)c2C#N)cc1Cl returned PrPC surface inh inactive, PrP 5UTR inh inactive, GDH-TPI inh inactive, BJeLR lethal inactive, PfHsp40 rescue inactive and FBA Mtb inh inactive.
For CCCCc1cc(=O)oc2c(C)c(OCC(=O)N3CCCC3)ccc12 the results were PrPC surface inh inactive, PrP 5UTR inh inactive, GDH-TPI inh inactive, BJeLR lethal inactive, PfHsp40 rescue inactive and FBA Mtb inh inactive.
CCOC(=O)[C@]12CCCCC/C=C\1N(CCc1ccc(Cl)cc1)C(=O)[C@H]2CC(=O)NCC12CC3CC(CC(C3)C1)C2 was read as PrPC surface inh inactive.
For Cc1ccc(C)c(NC(=S)N2CCC(NC(=O)c3ccc(F)cc3)CC2)c1 the results were PrPC surface inh inactive, PrP 5UTR inh inactive, GDH-TPI inh inactive, BJeLR lethal inactive, PfHsp40 rescue inactive and FBA Mtb inh inactive.
C/C(=N\N=C(/N)SC1CC(=O)N(c2ccccc2)C1=O)c1cccs1 (stereo unspecified) was read as PrPC surface inh inactive, PrP 5UTR inh inactive, GDH-TPI inh 41.2, BJeLR lethal inactive, PfHsp40 rescue inactive and FBA Mtb inh inactive.
Screening CCCCn1c(SCC(=O)NCc2ccco2)nc2c1c(=O)n(C)c(=O)n2C returned PrPC surface inh inactive, PrP 5UTR inh inactive, GDH-TPI inh inactive, BJeLR lethal inactive, PfHsp40 rescue 45 and FBA Mtb inh inactive.
`O=[N+]([O-])c1cc(/C=N/n2cnnc2)ccc1N1CCCC1` gave PrPC surface inh inactive, PrP 5UTR inh inactive, GDH-TPI inh 37, BJeLR lethal inactive, PfHsp40 rescue inactive and FBA Mtb inh inactive.
Screening COc1ccc(C2=CC(c3ccco3)n3ncnc3N2)cc1 (stereo unspecified) returned PrP 5UTR inh inactive, GDH-TPI inh inactive, PfHsp40 rescue inactive and FBA Mtb inh 71.
`Fc1ccc(CCNC(=S)Nc2ccc(F)c(Cl)c2)cc1` gave PrPC surface inh inactive, PrP 5UTR inh inactive, GDH-TPI inh inactive, BJeLR lethal inactive, PfHsp40 rescue 113 and FBA Mtb inh inactive.
Screening O=Cc1ccc(N2CCCCC2)cc1 returned PrPC surface inh inactive, PrP 5UTR inh inactive, GDH-TPI inh inactive, BJeLR lethal inactive, PfHsp40 rescue inactive and FBA Mtb inh inactive.
For CC(=O)c1cccc(NC(=O)CSc2ccc(-c3ccccn3)nn2)c1 the results were PrPC surface inh inactive, PrP 5UTR inh inactive, GDH-TPI inh inactive, BJeLR lethal inactive, PfHsp40 rescue inactive and FBA Mtb inh inactive.
CCc1cccc2c(/C=N/NC(=O)c3cccc(S(=O)(=O)Nc4ccccc4Cl)c3)c[nH]c12 was read as PrPC surface inh inactive, PrP 5UTR inh inactive, GDH-TPI inh 37, BJeLR lethal inactive, PfHsp40 rescue inactive and FBA Mtb inh inactive.

Assay outcomes as filed in PubChem BioAssay.
